From ChEMBL document CHEMBL4513149, “CO-ADD screening of MMV (CH) - MMV compounds” (2021) come the findings set out here.

Entries with a potency or affinity are not part of this list.

The assay deals with Staphylococcus aureus. The note with it: Concentration 20 uM; ASSAY_TEST Inhibition of Bacterial Growth; detection method Absorption (OD600); MEDIA CAMHB; plate type 384well; NBS; CORNING #3640; time 18 hr.
`Cc1ccc(NC(=O)c2cc(S(=O)(=O)NC(C)(C)C)ccc2C)nc1`: the Inhibition is given as 21%.

Consider `C[C@H](c1ccc2c(c1)CCCC2)N(C)c1ncc2c(N)nc(N)nc2n1`, for which the Inhibition came out at 64.04%.

As for `COc1ccc(-c2cnc3ccc(N4CCCC4)nn23)cc1OC`, the Inhibition is recorded as 12.67%.

For the compound `CC(C)(C)c1cc(C(=O)Nc2cccnc2)cc(C(=O)Nc2cccnc2)c1`, the Inhibition was found to be 15.23%.

In the case of `CCNC(=O)C(C)Nc1nc(-c2cccnc2)nc2sc(C)c(C)c12` (stereo unspecified), the Inhibition was 4.74%.

For the compound `CC(C(=O)N1CCCC1)N1CCN(S(=O)(=O)c2ccc(C(C)(C)C)cc2)CC1` (stereo unspecified), the Inhibition worked out at 8.1%.

On to `O=C1COCc2ccc(Br)cc2N1Cc1ccc(C(F)(F)F)cc1`, for which the Inhibition is 12.84%.

Take `O=C(NC1CC1)c1ccc(N2CCOc3ccc(Cl)cc32)s1`: the Inhibition is listed as 18.01%.

Turning to `COCC(C)NC(=O)CSc1ncnc2sc(-c3ccccc3)cc12` (stereo unspecified), the Inhibition worked out at 19.45%.

As to `Cc1cc(OCC(=O)Nc2ccc(C(C)C)cc2)n(C)c(=O)c1C#N`, the Inhibition came out at 7.07%.

For the compound `COc1ccccc1C(C)NCC(=O)Nc1cc(C(F)(F)F)ccc1Cl` (stereo unspecified), the Inhibition came out at 10.99%.

Consider `CC[C@H](CO)NCCN[C@H](CC)CO.Cl.Cl`, for which the Inhibition is given as 13.87%.

As for `Cc1ccc(Oc2ccc(NC(=O)CNc3ccccc3N3CCCC3=O)cc2)cc1`, the Inhibition came to 5.88%.

Turning to `c1cc(C2=NCCN2)cc(-c2cc(-c3ccc(C4=NCCN4)cc3)no2)c1`, the Inhibition amounted to 5.99%.

As for `O=C(Nc1cnc2ccccc2c1)c1cccc(-n2cnnn2)c1`, the Inhibition was 5.61%.

Take `c1ccc(-c2cc(N3CCCCC3)c3ccccc3n2)nc1`: the Inhibition is reported as 9.48%.

On to `CS(=O)(=O)c1cccc(-c2cnc3[nH]cc(-c4ccc(CCC(=O)O)cc4)c3c2)c1`, for which the Inhibition stood at 21.11%.

In the case of `CC(C)C(C(=O)Nc1ccc(S(=O)(=O)N(C)C)cc1)c1ccc(Cl)cc1` (stereo unspecified), the Inhibition turned out to be 3.5%.

`Cc1cccc(-c2nc(Nc3ccncn3)c3sccc3n2)n1`: the Inhibition stood at 21.43%.

In the case of `Nc1nc(N)c2c3c(sc2n1)CN(Cc1ccccc1)CC3`, the Inhibition is listed as 15.72%.

For `O=C(Nc1cccc(Cl)c1)c1cnc(N2CCN(c3ccncc3)CC2)c(Cl)c1`, the Inhibition is given as 19.29%.

As for `CC(C)n1nc(-c2cc3c(Cl)cccc3[nH]2)c2c(N)ncnc21`, the Inhibition was 11.03%.

As for `O=C(CN1CCOCC1)Nc1ccc2ncnc(Nc3ccc(OCc4cccc(F)c4)c(Cl)c3)c2c1`, the Inhibition is recorded as 14.97%.

In the case of `CN1CCC(NCc2cccc(-c3ccc(S(=O)(=O)NCc4ccccc4)cc3)c2)CC1`, the Inhibition came to 14.84%.

With `CCOc1ccc(-c2nc(CNCCc3ccc(F)cc3)cs2)cc1`, the Inhibition was 30.74%.

`CC(C)(C)c1cc(C(=O)N2CCN(c3nccnc3C#N)CC2)n(Cc2ccccc2)n1`: the Inhibition turned out to be 20.75%.

Regarding `NS(=O)(=O)c1cccc(-c2ccc3ncc(N4CCOCC4)nc3c2)c1`, the Inhibition turned out to be 16.94%.

In the case of `FC(F)(F)c1cc(NCCc2ccccc2)nc(-c2ccccn2)n1`, the Inhibition is reported as -9.89%.

In the case of `Cc1ccc2[nH]c(C3CCCNC3)c(-c3ccncc3)c2c1.Cl.Cl` (stereo unspecified), the Inhibition is reported as 42.59%.

Regarding `Clc1ccc(-n2cc(COc3ccnc4ccccc34)nn2)cc1`, the Inhibition is on record as 21.12%.

Consider `CC(C)(C)n1nc(Cc2ccc(F)c(Cl)c2)c2c(N)ncnc21`, for which the Inhibition was found to be 12.68%.

With `CC(C(=O)Nc1ccc2oc(-c3ccncc3)nc2c1)c1ccccc1` (stereo unspecified), the Inhibition was found to be 33.61%.

For the compound `CC(C)n1ncc2c(C(=O)NCC(c3cccs3)N3CCOCC3)cc(-c3ccccc3)nc21` (stereo unspecified), the Inhibition is recorded as 11.85%.

For `O=C1[C@@H](Oc2ccccc2)[C@@H](c2ccc(Cl)cc2)N1CCn1cnc2c(NCc3ccccc3)ncnc21`, the Inhibition was -4.13%.

With `O=C(c1ccc(F)cc1)N(CCNc1ccccc1)c1ccccc1`, the Inhibition is on record as 14.62%.

`CCOc1ccc2cc(-c3nn(C(C)(C)C)c(N)c3C(N)=O)cnc2c1.Cl`: the Inhibition was 14.66%.

A word on the Inhibition: it is the relative decrease from the control value, in per cent.
